Assay results from the supplement of paper PMC5641865, “A screen for kinase inhibitors identifies antimicrobial imidazopyridine aminofurazans as specific inhibitors of the Listeria monocytogenes PASTA kinase PrkA” (The Journal of Biological Chemistry, 2017).
± gives the standard deviation of the averaged measurements.

What follows are compounds tested on Listeria monocytogenes 10403S (assay: growth inhibition relative to ceftriaxone-alone control; higher = stronger potentiation of ceftriaxone growth inhibition). Settings: 10 µM; ceftriaxone 1 ug/ml; 12 h.
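Further: End-point A600 read in BHI broth at 37 °C with 2% DMSO, inhibition computed as (1 − OD with compound plus ceftriaxone ÷ OD with ceftriaxone only) × 100.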

SMILES | growth inhibition [%]
COC(=O)c1ccc2c(c1)C(=Cc1cc(Br)c(O)c(Br)c1)C(=O)N2 | 12.4 ± 1.5
N#CCNC(=O)c1ccc(-c2ccnc(Nc3ccc(N4CCOCC4)cc3)n2)cc1 | 33 ± 13
CNC(=O)c1ccccc1Sc1ccc2c(/C=C/c3ccccn3)n[nH]c2c1 [Axitinib] | -11.8 ± 14
Cc1cc(O)cc(C)c1/C=C/c1cncc(C(=O)OC(C)(C)C)c1 | -0.285 ± 0.11
Cc1c2ccc(N(C)c3ccnc(Nc4cccc(S(N)(=O)=O)c4)n3)cc2nn1C | 2.52 ± 4.2
Cc1cc2c(F)c(Oc3ncnn4cc(OC[C@@H](C)O)c(C)c34)ccc2[nH]1 | 15.5 ± 23
CO[C@H]1C[C@@H]2CC[C@@H](C)[C@@](O)(O2)C(=O)C(=O)N2CCCC[C@H]2C(=O)O[C@H]([C@H](C)C[C@@H]2CC[C@@H](OCCO)[C@H](OC)C2)CC(=O)[C@H](C)/C=C(\C)[C@@H](O)[C@@H](OC)C(=O)[C@H](C)C[C@H](C)/C=C/C=C/C=C/1C [Everolimus (RAD001)] | 27.5 ± 19
COC(=O)Nc1nc2cc(Oc3ccc(NC(=O)Nc4ccccc4)cc3)ccc2[nH]1 | 8.77 ± 1.8
O=C1NC(=O)[C@@H](c2cn3c4c(cccc24)CCC3)[C@@H]1c1c[nH]c2ccccc12 [ARQ 197 (Tivantinib)] | 63.3 ± 38
CCn1c(-c2nonc2N)nc2c(C#CC(C)(C)O)nc(CN3CCCC3)cc21 | 4.95 ± 5.7
O=C(NC[C@H](O)CO)c1ccncc1Nc1ccc(I)cc1F | 1.43 ± 12
FC(F)(F)c1ccc(-c2nn3ncccc3c2-c2ccnc(Nc3ccc4c(c3)OCCO4)n2)cc1 | -7.04 ± 3.3
O=C1NC(=O)C(c2ccccc2Cl)=C1Nc1cccc(O)c1 | -3.8 ± 3.6
CN(C)C(=O)O[C@@H]1CN[C@@H](C#Cc2cc3ncnc(Nc4ccc(OCc5cccc(F)c5)c(Cl)c4)c3s2)C1 | -5.56 ± 8.1
N#Cc1c(NC(=O)CN2CCOCC2)sc2c1CCCC2 | 9.96 ± 12
COc1cccc(-c2cc(=O)c3ccccc3o2)c1N | 6.7074 ± 0.0026
CCn1c(-c2nonc2N)nc2cnc(Oc3cccc(NC(=O)c4ccc(OCCN5CCOCC5)cc4)c3)cc21 | 0.09 ± 1.7
Cc1cnc(NC(=O)Nc2cc(Br)c(C)cc2OC[C@@H]2CNCCO2)cn1 | 61.8 ± 50
CCCN1CCC(c2ccc(Nc3nc(Nc4cc(F)ccc4C(N)=O)c4cc[nH]c4n3)c(OC)c2)CC1 | -8.21 ± 4.5

SMILES | growth inhibition [%]
ON=C1CCc2cc(-c3nc(C4CCNCC4)[nH]c3-c3ccncc3)ccc21 | 7.4 ± 4.8
CCS(=O)(=O)c1ccc(OC)c(Nc2ncc(-c3cccc(C(C)=O)c3)o2)c1 | 7.79 ± 2.2
O=C(Cc1ccc(-c2ccc(OCCN3CCOCC3)cc2)cn1)NCc1ccccc1 | 33.6 ± 8.5
Clc1ccc(Nc2nnc(Cc3ccncc3)c3ccccc23)cc1 [Vatalinib 2HCl (PTK787)] | 24.8 ± 20
CC1=C(C(=O)Nc2cc(Cl)c3[nH]ncc3c2)C(c2ccc(C(F)(F)F)cc2)CC(=O)N1 (stereo not drawn) | -4.67 ± 5.5
Cc1ccc(C(=O)NC2CCC2)cc1-c1ccc(C(=O)NCC2CC2)cc1 | -1.49 ± 1.4
CCn1c(-c2nonc2N)nc2c(C#CCN)ncc(OCCCN)c21 | -1.03 ± 0.6
Cc1nnc(-c2cccc(-c3ccc(C(=O)NCC4CC4)cc3)c2)o1 | 3.5 ± 10
CN1CCN(c2cccc(Nc3nc4c(-c5ccc(S(C)(=O)=O)cc5)cccn4n3)c2)CC1 | 69 ± 27
N#Cc1c(NC(=O)c2cccc3ccccc23)sc2c1CCCC2 | -6.35 ± 1.2
COc1ccccc1-c1cc(/C=C2\C(=O)Nc3ncc(Br)cc32)cc(Br)c1O | -8.54 ± 8.1
c1ccc(-c2n[nH]cc2-c2ccnc(-c3ccc(OCCn4ccnc4)cc3)c2)nc1 | -3.25 ± 8
Fc1ccc(-c2cc(-c3c[nH]nc3-c3ccccn3)ccn2)cc1 | -6.8 ± 13
C#Cc1cccc(Nc2ncnc3ccc(OCCCCNCCS(C)(=O)=O)cc23)c1 | -12 ± 5.6
COc1cc(N2CCN(C(C)C)CC2)ccc1Nc1nc(Nc2ccc(F)cc2C(N)=O)c2cc[nH]c2n1 | -11.9 ± 7
C[S+]([O-])c1ccc(-c2nc(-c3ccc(F)cc3)c(-c3ccncc3)[nH]2)cc1 (stereo not drawn) | 28.4 ± 26
COc1cc(/C=N/Nc2ncnc3c2cnn3C(C)C)ccc1O | -1.18 ± 2.2
COc1cc2nccc(Oc3ccc(NC(=O)C4(C(=O)Nc5ccc(F)cc5)CC4)cc3)c2cc1OC [XL-184 (Cabozantinib)] | 30.5 ± 5.4
O=C(NCCCNc1nc(Nc2cccc(NC(=O)N3CCCC3)c2)ncc1I)c1cccs1 | -19.4 ± 21
